From PubChem
Rows were chosen to be rich in hits. Some 19% of all compounds tested hit in one or more screens of this group.
TDP1 cell CPT: growth inhibition of DT40 Tdp1-/-;hTDP1 cells with camptothecin (screen for TDP1 inhibitors); chicken DT40 Tdp1-/-;hTDP1 cells + 20 nM CPT, ATP luminescence, 48 h; Potency, µM (series often up to 46.2 µM), for inactives: at the highest dose activity change, negative = growth inhibition, usual class: inhibitors; hit rate 12% among 420,000; further: potency means the concentration at half of the fitted maximal effect; nearly all actives have a fitted effect of over 55% in size
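Cell growth measured by CellTiter-Glo luminescence after a minimum 48 h, 37 C compound exposure with 20 nM CPT in Tdp1-knockout DT40 cells stably expressing hTDP1, seeded 400/well; qHTS titration format.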
Giardia killer: kills Giardia lamblia; activity change, % at 7.66 µM, hits read low; hit rate 0.15% among 340,000; Giardia lamblia trophozoite viability; in the data active means activity change below about -80%; inconclusive means between about -30% and that limit;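 further: parasites exposed to compound for two days anaerobically before the ATP read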
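Compounds were tested on trophozoites seeded at 100 cells/well and held 48 hrs at 37 deg C anaerobically. An ATP-based luminescent kit measured the remaining live cells.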
ELG1 DNA repair: blocks ELG1-dependent DNA repair in HEK293T cells; HEK293T ELG1-luciferase reporter, luminescence, 16 h; DNA damage induced by 5-fluorouridine; Potency, µM (titrated, usually from 46.1 µM), without a hit: top-dose activity change, negative = inhibition, hits mostly inhibitors; hit rate 2.3% among 330,000; further: potency means the concentration at half of the fitted maximal effect; nearly all actives have a fitted effect of over 55% in size
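In this reporter screen, reduction of luminescence relative to DMSO vehicle indicated activity. Compounds and 5-fluorouridine were added together to 2,000 cells per well, incubated for 16 hr at 37 °C, then developed with ONE-Glo.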
TDP1 inh: blocks human tyrosyl-DNA phosphodiesterase 1. Q9NUW8. recombinant TDP1, AlphaScreen DNA substrate cleavage. Potency, µM (highest dose often 130 µM), for the others: at the highest dose activity change, negative = inhibition, actives largely listed as inhibitors. hit rate 0.28% among 350,000; further: potency means the concentration at half of the fitted maximal effect; nearly all actives have a fitted effect of over 40% in size
Target sequence (Q9NUW8 whole entry, looked up): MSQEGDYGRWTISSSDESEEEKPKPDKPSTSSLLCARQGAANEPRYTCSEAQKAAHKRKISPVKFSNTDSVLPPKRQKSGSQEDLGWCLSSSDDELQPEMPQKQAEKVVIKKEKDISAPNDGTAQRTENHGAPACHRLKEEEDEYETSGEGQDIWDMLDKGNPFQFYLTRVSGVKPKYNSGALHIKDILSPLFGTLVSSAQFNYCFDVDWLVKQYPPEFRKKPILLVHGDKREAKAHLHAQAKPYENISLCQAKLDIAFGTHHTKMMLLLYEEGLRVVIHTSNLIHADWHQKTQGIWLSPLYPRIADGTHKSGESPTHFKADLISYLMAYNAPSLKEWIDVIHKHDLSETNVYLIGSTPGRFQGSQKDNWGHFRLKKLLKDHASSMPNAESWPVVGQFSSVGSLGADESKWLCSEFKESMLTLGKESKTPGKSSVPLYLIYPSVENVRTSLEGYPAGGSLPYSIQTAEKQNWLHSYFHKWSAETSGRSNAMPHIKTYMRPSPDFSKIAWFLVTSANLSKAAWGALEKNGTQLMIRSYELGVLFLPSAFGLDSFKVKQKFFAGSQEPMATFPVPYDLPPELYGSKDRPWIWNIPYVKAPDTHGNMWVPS
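Recombinant E. coli-expressed Tdp1 (1 nM) preincubated with compound 15 min at RT, then 5'-biotin/3'-phosphotyrosine-FITC DNA substrate (15 nM) added for 5 min. AlphaScreen beads (10 ug/ml) added, 10 min RT; tyrosine-FITC cleavage read as signal loss.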
TDP1 cell noCPT: qHTS for Inhibitors of human tyrosyl-DNA phosphodiesterase 1 (TDP1): qHTS in cells in absence of CPT; DT40 Tdp1-/- hTDP1 cells, no CPT, ATP luminescence, 48 h; Potency, µM (series often up to 46.2 µM), for inactives: at the top dose activity change, negative = growth inhibition, hits mostly inhibitors; hit rate 15% among 420,000; AID 686978, 2013; further: potency means the concentration at half of the fitted maximal effect; nearly all actives have a fitted effect of over 55% in size
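Compound effects on proliferation are scored in DT40 Tdp1-/-;hTDP1 cells in the absence of CPT. ATP levels (CellTiter-Glo luminescence) are recorded after a ≥48 hr, 37 °C incubation.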
IL-1B inflam inh: blocks inflammasome-driven IL-1 beta release. THP-1 LPS/ATP IL-1B secretion, AlphaLISA, 16 h; stronger effect = lower value. activity change, % at 57.5 µM. hit rate 4.7% among 360,000. AID 743279; in the data active means activity change below about -50%; inconclusive means mostly about -30% to -49%
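Secreted IL-1B measured by AlphaLISA bead assay after 16 h compound exposure of THP-1 cells; compounds (final up to 57.5 uM) added 1 h before LPS (250 ng/mL) and ATP (1.25 mM) stimulation; lower signal means less secretion.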
An asterisk follows results filed as active; ? = inconclusive; nt = no result shown; [ ] = remark or other dose. Unless noted, the call rests on the fitted dose curve; in most records, active means well fitted curve in the direction sought with a large enough effect; inconclusive means small, poorly fitted or top-dose-only effect, or another doubt; inactive means no such curve, though single readings can be large; an effect the other way counts as inactive or inconclusive. On the % scale 0 is the no-effect control and ±100 the full control effect.

SMILES	TDP1 cell CPT	Giardia killer	ELG1 DNA repair	TDP1 inh	TDP1 cell noCPT	IL-1B inflam inh
CC1Cc2ccccc2N1C(=O)CSc1nnc(-c2ccccc2)c(-c2ccccc2)n1 (centres undefined)	20.6µM*	-12.9	?	5.2%	?	?
OCCCCNCc1ccc(OCc2ccccc2Cl)cc1	?	-20.0	?	5.9%	?	-23.1
CC1(C)CCC(=NNC(N)=S)CC1	?	50.1	nt	nt	29.1µM*	13.1
COC(=O)c1cc(OC)c(OC)cc1NC(=O)C1CCC(=O)N1S(=O)(=O)c1ccc(C)cc1 (centres undefined)	20.6µM*	5.1	-17.3%	4.4%	18.4µM*	10.5
COc1ccc(NC(=O)c2cc(S(=O)(=O)N3CCCCC3)c[nH]2)c(OC)c1	-20.1%	-18.7	0.1%	nt	-29.3%	-2.7
COc1cccc(N2CCN(C(=O)c3cc4c(=O)oc5ccc(C)cc5c4s3)CC2)c1	?	nt	nt	8.1%	?	nt
COc1ccc(Nc2nc(-c3c(C)nc4ncccn34)cs2)cc1	0.0092µM*	4.8	-0.7%	1.2%	0.0073µM*	-60.9*
C=CCn1c(SCC(=O)Nc2nnc(C)s2)nnc1C1CC1	-1.2%	27.0	27.7%	28.2µM*	-2.3%	14.9
O=C(CSc1nc(-c2ccccc2)cs1)NC(=O)NCc1ccco1	-12.0%	6.1	18.4µM*	2.5%	-13.0%	0.0
COC(=O)[C@@H]1CCCN1Cc1ccc2c(c1)CN(Cc1nccs1)CCO2	-2.6%	nt	nt	nt	2.0%	nt
CC1CCN(C(=O)c2c(NC(=O)c3ccccc3F)sc3c2CCC(C(C)(C)C)C3)CC1 (centres undefined)	-7.5%	nt	nt	nt	3.0%	nt
COc1ccc(NC(=O)C2CCN(C(=O)[C@@H]3Cc4ccccc4CN3C(=O)OC(C)(C)C)CC2)cc1	6.1%	-5.9	0.9%	2.6%	10.5%	-9.1
Cn1cnc2nc(Cl)nc(Cl)c21	1.64µM*	-11.9	nt	nt	1.16µM*	-93.5*
CCOc1cc(NS(=O)(=O)CC)c(OCC)cc1NC(=O)c1ccco1	?	47.4	16.4µM*	3.1%	?	11.3
CCN(c1ccccc1)S(=O)(=O)c1cc(C(=O)Nc2cccc(Cl)c2)ccc1F	?	9.8	23.1µM*	0.0%	?	-10.0
CC(C)(C)n1nc(-c2ccc(F)cc2)c2c(N)ncnc21	23.1µM*	?	21.4%	-1.0%	16.4µM*	-25.3
Cn1c(SCC(=O)c2ccc(O)cc2O)nnc1-c1ccccc1	-4.7%	2.1	25.0%	-6.1%	-0.3%	-13.5
O=c1c2ccccc2nc(COc2ccccc2)n1/N=C/c1ccco1	?	5.0	?	-3.1%	14.6µM*	?
CCCc1[nH]nc2c1C(/C(C)=C/c1ccccc1)C(C#N)=C(N)O2 (centres undefined)	?	0.4	?	4.1%	-27.5%	-93.5*
CCOc1ccc(C(=O)NCC(c2ccco2)S(=O)(=O)c2cccs2)cc1 (centres undefined)	?	nt	nt	2.6%	?	nt
CCCS(=O)(=O)N1CCC(n2c(C)nc3cccnc32)CC1	18.4µM*	nt	nt	5.3%	18.4µM*	nt
OC(CN1CCN(c2ccc(C(F)(F)F)cn2)CC1)c1ccccc1 (centres undefined)	-11.6%	?	?	nt	?	-22.4
COc1cc(C(=O)NC(C(=O)Nc2cccc(C(C)=O)c2)C(C)C)cc(OC)c1OC (centres undefined)	-1.9%	-5.4	-20.4%	8.0%	-26.4%	-8.0
